These results are taken from PubChem BioAssay (Tox21).

Assay [1] deals with Estrogen receptor beta (Homo sapiens) (UniProt Q92731). Description: qHTS assay to identify small molecule agonists of the estrogen receptor beta (ER-beta) signaling pathway (AID 1259377; active means well fitted activation curve with a large enough effect in the signal ratio in the repeat runs, not every such curve was filed as active; the % refers to the signal ratio). Put shortly:
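Agonist mode cell assay in GripTite HEK293T cells expressing an ER-beta fusion that drives beta-lactamase from an Upstream Activator Sequence; 16 hr compound exposure at 37C, then 2 h LiveBLAzer B/G FRET substrate at room temperature, fluorescence read-out.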
On the technique in general: Quantitative high-throughput screening tests each substance at several concentrations.

The nature of assay [2]: qHTS assay to identify small molecule agonists of the androgen receptor (AR) signaling pathway in the presence of an antagonist - cell viability counter screen (AID 1259379). Further: series mostly up to about 92 µM; nearly all actives have a fitted effect of over 25% in size. Put shortly:
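MDA-kb2 human breast carcinoma cells (stable MMTV-luciferase, AR/GR responsive) were seeded 3,000 cells/well, pre-incubated 5 hr at 37C without CO2, then given 3.0uM nilutamide and compounds at 15 concentrations for 16 hr. Viability was read by CellTiter-Fluor fluorescence.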

The nature of assay [3]: qHTS assay to identify small molecule antagonists of the estrogen receptor beta (ER-beta) signaling pathway - cell viability counter screen (AID 1259382). Further: nearly all actives have a fitted effect of over 55% in size. Further: potency means the concentration at half of the fitted maximal effect. Put shortly:
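ER-beta-UAS-bla HEK293T cells (2,000/well, 2% charcoal-stripped FBS) were pre-incubated 6 hr at 37C, then given compound plus 1nM final 17-beta-estradiol for 16 hr. Viability was read in the same wells by CellTiter-Glo luminescence after 30 min at room temperature.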

Assay [4] has as its target Estrogen receptor (Homo sapiens) (UniProt P03372). The experiment in a line: qHTS assay to identify small molecule agonists of the estrogen receptor alpha (ER-alpha) signaling pathway in the presence of an antagonist (AID 1259383; calls by dose curve; further: top concentration of the series differs between compounds; nearly all actives have a fitted effect of over 15% in size). Put shortly: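 VM7Luc4E2 cells (endogenous full-length ER-alpha, 4×ERE-luciferase) were precultured 5 days in phenol red-free medium with 10% charcoal-stripped FBS, given 10.0nM ICI-182,780 (final), then treated with compounds at 15 concentrations for 22hr at 37C; luminescence read with ONE-Glo.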

Assay [5] can be described thus: qHTS assay to identify small molecule agonists or antagonists of the thyroid stimulating hormone receptor (TSHR) signaling pathway - wild type cell line counter screen (AID 1259384; calls by dose curve; further: potency means the concentration at half of the fitted maximal effect). A digest of the protocol:
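Wild-type HEK293 cells were plated 18 h at 37 C/5% CO2, pin-dosed with compound plus Ro20-1724 medium, held 30 min at room temperature, then given cAMP-d2 and anti-cAMP-cryptate; fluorescence was read after 1 h. Fifteen concentrations, triplicate.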

Assay [6] deals with Thyrotropin receptor (Homo sapiens) (UniProt P16473). Description: qHTS assay to identify small molecule antagonists of the thyroid stimulating hormone receptor (TSHR) signaling pathway (AID 1259385; calls by dose curve; further: nearly all actives have a fitted effect of over 20% in size). A digest of the protocol:
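TSHR-HEK293 cells were plated and held 18 h at 37C/5% CO2, then given compound plus Ro20-1724 and stimulated with TSH at 1.5 ng/mL final. After 30 min at room temperature, cAMP was detected with cAMP-d2/anti-cAMP-cryptate (1 h) by fluorescence.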

For assay [7], the target named is Progesterone receptor (Homo sapiens) (UniProt P06401). The experiment in a line: qHTS assay to identify small molecule agonists of the progesterone receptor (PR) signaling pathway (AID 1346784; calls by dose curve; further: nearly all actives have a fitted effect of over 30% in size). A digest of the protocol: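 Cells (PR-UAS-bla HEK 293T, GripTite) were plated in assay medium containing 2% charcoal-stripped FBS and incubated 6 hr. Test compounds in DMSO were added for 16 hr at 37C. FRET substrate was then loaded for 2 hr at room temperature before fluorescence reading.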

For assay [8] the target is unchanged. Description: qHTS assay to identify small molecule antagonists of the progesterone receptor (PR) signaling pathway (AID 1346795; active means well fitted inhibition curve with a large enough effect in the signal ratio in the repeat runs, not every such curve was filed as active; the % refers to the signal ratio; further: potency means the concentration at half of the fitted maximal effect). Put shortly:
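Antagonist mode: compounds tested against 1 nM (final) promegestone stimulation in HEK293T cells expressing PR-UAS-bla reporter, 16 hr at 37C, 5% CO2; beta-lactamase activity detected via B/G FRET substrate after 2 hr at room temperature.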

Assay [9] in a line: qHTS assay to identify small molecule antagonists of the progesterone receptor (PR) signaling pathway - cell viability counter screen (AID 1346798). Further: series mostly up to about 92 µM; nearly all actives have a fitted effect of over 50% in size. Put shortly:
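Counter screen for cytotoxicity: viability of PR-UAS-bla HEK293T cells was measured with CellTiter-Glo luminescence following 16 hr compound exposure in the presence of R5020.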

A short description of assay [10]: qHTS assay to identify small molecule agonists of the progesterone receptor (PR) signaling pathway - cell viability counter screen (AID 1346799; calls by dose curve; further: nearly all actives have a fitted effect of over 45% in size). Put shortly: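 Cells (PR-UAS-bla HEK293T) are plated at 3,000/well in 2% charcoal-stripped FBS medium, rested 6 hr, dosed and incubated 16 hr at 37C. CellTiter-Glo is then added and luminescence measured after 30 min at room temperature.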

A short description of assay [11]: qHTS assay to identify small molecule antagonists of the TGF-beta/Smad signaling pathway - cell viability counter screen (AID 1346824). Further: nearly all actives have a fitted effect of over 50% in size. Put shortly:
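SBE-bla HEK 293T cells were plated overnight at 37 C, then given compounds in DMSO plus TGF-beta1 (added as 0.25 ng/mL solution) for 5 hr. After the bla read, CellTiter-Glo was added to the same wells and luminescence read after 30 min at room temperature.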

A short description of assay [12]: qHTS assay to identify small molecule agonists of the TGF-beta/Smad signaling pathway - cell viability counter screen (AID 1346829). Further: top concentration of the series differs between compounds; nearly all actives have a fitted effect of over 45% in size. A digest of the protocol:
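Same-well cytotoxicity: CellTiter-Glo added after the 2 hr room-temperature beta-lactamase substrate step, luminescence measured 30 min later; cells had 5 hr of compound at 37 C.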

Assay [13] is described as follows: qHTS assay to identify small molecule agonists of the TGF-beta/Smad signaling pathway (AID 1346859; active means well fitted activation curve with a large enough effect in the signal ratio in the repeat runs, not every such curve was filed as active; the % refers to the signal ratio; further: series mostly up to about 77 µM). Put shortly: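 Reporter line: HEK 293T with stably integrated SBE-controlled beta-lactamase. Compound exposure lasts 5 hr at 37 C and 5% CO2; substrate loading follows for 2 hr at room temperature, with emission read at 460 and 530 nm.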
A short description of assay [14]: qHTS assay to identify small molecule antagonists of the sonic hedgehog signaling (Shh) pathway (AID 1259369; calls by dose curve; further: nearly all actives have a fitted effect of over 45% in size; further: potency means the concentration at half of the fitted maximal effect). A digest of the protocol: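 NIH/3T3-derived 3T3Gli1-Luc cells with stably integrated Gli1-Luc reporter were preincubated 4hr at 37 C, then given compounds in DMSO plus Shh conditioned medium and incubated 24hr. Firefly luciferase luminescence read after 30min reagent at room temperature.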

The target in assay [15] is Androgen receptor (Homo sapiens) (UniProt P10275). Description: qHTS assay to identify small molecule agonists of the androgen receptor (AR) signaling pathway in the presence of an antagonist (AID 1259381; calls by dose curve; further: nearly all actives have a fitted effect of over 15% in size). Put shortly: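 MDA-kb2 human breast carcinoma cells carrying an MMTV-luciferase reporter (AR- and GR-responsive) were treated with compounds at 15 concentrations plus 3.0uM final nilutamide for 16hr at 37C without CO2; luminescence was read after ONE-Glo addition.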

Assay [16] is described as follows: qHTS assay to identify small molecule agonists of the estrogen receptor alpha (ER-alpha) signaling pathway in the presence of an antagonist - cell viability counter screen (AID 1259386).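 Further: cells exposed to compounds for 22 h at 37 °C before the viability read; nearly all actives have a fitted effect of over 30% in size.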 Further: potency means the concentration at half of the fitted maximal effect. A digest of the protocol:
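VM7Luc4E2 cells (endogenous full-length ER-alpha, 4×ERE-luciferase) were held 5 days in phenol red-free medium with 10% charcoal-stripped FBS, plated, then given 10.0nM ICI-182,780 and compounds at 15 concentrations for 22hr at 37C; viability read by CellTiter-Fluor fluorescence.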

Assay [17] concerns the target Thyrotropin-releasing hormone receptor (Homo sapiens) (UniProt P34981). The experiment in a line: qHTS assay to identify small molecule antagonists of the thyrotropin-releasing hormone receptor (TRHR) signaling pathway (AID 1346877; active means well fitted inhibition curve with a large enough effect in the repeat runs, not every such curve was filed as active; further: series mostly up to about 51 µM). A digest of the protocol:
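TRHR-expressing HEK293 cells were seeded, cultured 18 h at 37 °C, then loaded with calcium dye for 2 h. Compounds were pre-incubated 5 min at room temperature before 1 nM TRH (final) was added, and kinetic fluorescence was recorded for 3 min.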

Assay [18] has the same target. The experiment in a line: qHTS assay to identify small molecule agonists of the thyrotropin-releasing hormone receptor (TRHR) signaling pathway (AID 1346891; calls by dose curve; further: series mostly up to about 58 µM). Put shortly:
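Cells: TRHR-Hek293, seeded and incubated 18 h. Dye loading: 2 h at 37 °C. Compound added from DMSO stock by pin tool. Read-out: kinetic calcium fluorescence over 3 min.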

The target in assay [19] is Estrogen receptor beta (Homo sapiens) (UniProt Q92731). The experiment in a line: qHTS assay to identify small molecule antagonists of the estrogen receptor beta (ER-beta) signaling pathway (AID 1259378; active means well fitted inhibition curve with a large enough effect in the signal ratio in the repeat runs, not every such curve was filed as active; the % refers to the signal ratio; further: potency means the concentration at half of the fitted maximal effect). Put shortly:
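ER-beta-UAS-bla HEK293T (GripTite) cells in 2% charcoal-stripped FBS medium were preincubated 6 hr at 37C, dosed with compound, then stimulated with 1 nM E2 (final) for 16 hr; beta-lactamase reporter read by B/G FRET fluorescence after 2 hr substrate loading.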

Assay [20] can be described thus: qHTS assay to identify small molecule agonists of the estrogen receptor beta (ER-beta) signaling pathway - cell viability counter screen (AID 1259380). Further: nearly all actives have a fitted effect of over 30% in size. Further: potency means the concentration at half of the fitted maximal effect. Put shortly:
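ER-beta-UAS-bla HEK293T cells in medium with 2% charcoal-stripped FBS were preincubated 6 hr at 37C, dosed with compound in DMSO for 16 hr, then after the bla read, CellTiter-Glo was added for 30 min at room temperature; luminescence recorded.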

Molecules are shown by their SMILES. Results filed as inconclusive are left out. The source made the active and inactive calls. Unless noted, the call rests on the fitted dose curve; in most records, active means well fitted curve in the direction sought with a large enough effect in the repeat runs; inconclusive means weak or mixed curves; inactive means no such curve, though single readings can be large; an effect the other way counts as inactive or inconclusive.

Chain of Thyrotropin receptor (Homo sapiens) (P16473 whole entry, looked up): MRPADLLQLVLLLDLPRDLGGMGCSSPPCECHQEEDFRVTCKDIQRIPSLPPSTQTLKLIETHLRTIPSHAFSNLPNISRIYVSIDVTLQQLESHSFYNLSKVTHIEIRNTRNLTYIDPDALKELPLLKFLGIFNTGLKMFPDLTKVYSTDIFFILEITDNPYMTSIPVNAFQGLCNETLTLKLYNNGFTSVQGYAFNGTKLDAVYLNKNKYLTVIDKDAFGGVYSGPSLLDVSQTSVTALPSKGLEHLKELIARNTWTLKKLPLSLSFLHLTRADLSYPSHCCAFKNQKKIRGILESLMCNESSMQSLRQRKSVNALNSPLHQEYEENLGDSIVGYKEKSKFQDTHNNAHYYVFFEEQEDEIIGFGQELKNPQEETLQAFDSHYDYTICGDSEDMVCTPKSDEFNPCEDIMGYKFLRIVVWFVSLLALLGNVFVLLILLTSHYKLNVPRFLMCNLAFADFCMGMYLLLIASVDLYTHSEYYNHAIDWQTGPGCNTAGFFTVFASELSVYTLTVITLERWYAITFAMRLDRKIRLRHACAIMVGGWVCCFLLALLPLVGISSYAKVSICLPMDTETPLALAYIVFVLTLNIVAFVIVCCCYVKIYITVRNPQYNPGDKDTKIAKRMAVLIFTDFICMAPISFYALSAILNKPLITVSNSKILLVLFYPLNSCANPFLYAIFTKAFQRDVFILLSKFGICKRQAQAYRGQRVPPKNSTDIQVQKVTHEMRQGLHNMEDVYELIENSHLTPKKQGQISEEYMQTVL
Chain of Progesterone receptor (Homo sapiens) (P06401 whole entry, looked up): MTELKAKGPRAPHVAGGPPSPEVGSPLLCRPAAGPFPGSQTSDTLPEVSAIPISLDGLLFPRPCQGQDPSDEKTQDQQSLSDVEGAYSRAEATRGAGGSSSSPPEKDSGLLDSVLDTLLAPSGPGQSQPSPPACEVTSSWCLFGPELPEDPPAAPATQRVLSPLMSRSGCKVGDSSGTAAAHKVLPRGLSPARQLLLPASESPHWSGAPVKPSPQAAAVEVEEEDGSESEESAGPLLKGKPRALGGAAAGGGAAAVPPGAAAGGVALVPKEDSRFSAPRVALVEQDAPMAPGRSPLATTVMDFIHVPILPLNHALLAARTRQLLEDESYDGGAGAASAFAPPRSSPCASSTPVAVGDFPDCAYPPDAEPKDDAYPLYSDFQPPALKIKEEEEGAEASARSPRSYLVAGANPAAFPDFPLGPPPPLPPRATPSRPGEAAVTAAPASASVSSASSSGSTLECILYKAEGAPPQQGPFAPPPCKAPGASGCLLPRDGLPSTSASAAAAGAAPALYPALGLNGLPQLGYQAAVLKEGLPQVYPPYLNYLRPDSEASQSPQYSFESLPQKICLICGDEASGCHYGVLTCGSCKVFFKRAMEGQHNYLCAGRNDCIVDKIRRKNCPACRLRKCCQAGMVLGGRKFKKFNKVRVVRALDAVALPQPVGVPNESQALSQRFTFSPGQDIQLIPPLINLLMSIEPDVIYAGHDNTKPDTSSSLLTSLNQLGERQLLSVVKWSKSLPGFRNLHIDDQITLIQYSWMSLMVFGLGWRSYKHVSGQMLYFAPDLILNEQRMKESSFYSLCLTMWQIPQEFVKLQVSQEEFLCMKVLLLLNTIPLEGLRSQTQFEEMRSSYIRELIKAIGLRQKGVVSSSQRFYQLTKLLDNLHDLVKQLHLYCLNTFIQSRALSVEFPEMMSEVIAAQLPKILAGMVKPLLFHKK
Chain of Estrogen receptor (Homo sapiens) (P03372 whole entry, looked up): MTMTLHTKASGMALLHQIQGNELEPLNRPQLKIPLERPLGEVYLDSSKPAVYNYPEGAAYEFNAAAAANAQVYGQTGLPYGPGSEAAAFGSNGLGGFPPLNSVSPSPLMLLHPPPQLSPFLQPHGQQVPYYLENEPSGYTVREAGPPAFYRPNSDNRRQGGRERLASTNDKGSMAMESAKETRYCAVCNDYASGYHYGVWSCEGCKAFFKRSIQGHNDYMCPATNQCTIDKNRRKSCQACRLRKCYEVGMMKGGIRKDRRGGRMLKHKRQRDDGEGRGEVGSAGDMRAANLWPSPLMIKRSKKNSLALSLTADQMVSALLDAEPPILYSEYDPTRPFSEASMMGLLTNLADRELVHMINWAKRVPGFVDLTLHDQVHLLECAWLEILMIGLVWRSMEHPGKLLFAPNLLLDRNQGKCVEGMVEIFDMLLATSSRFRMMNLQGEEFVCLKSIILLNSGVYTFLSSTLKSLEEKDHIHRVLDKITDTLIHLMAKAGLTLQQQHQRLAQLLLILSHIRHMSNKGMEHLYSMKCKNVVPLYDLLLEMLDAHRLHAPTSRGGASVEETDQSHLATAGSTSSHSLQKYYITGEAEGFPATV
Chain of Thyrotropin-releasing hormone receptor (Homo sapiens) (P34981 whole entry, looked up): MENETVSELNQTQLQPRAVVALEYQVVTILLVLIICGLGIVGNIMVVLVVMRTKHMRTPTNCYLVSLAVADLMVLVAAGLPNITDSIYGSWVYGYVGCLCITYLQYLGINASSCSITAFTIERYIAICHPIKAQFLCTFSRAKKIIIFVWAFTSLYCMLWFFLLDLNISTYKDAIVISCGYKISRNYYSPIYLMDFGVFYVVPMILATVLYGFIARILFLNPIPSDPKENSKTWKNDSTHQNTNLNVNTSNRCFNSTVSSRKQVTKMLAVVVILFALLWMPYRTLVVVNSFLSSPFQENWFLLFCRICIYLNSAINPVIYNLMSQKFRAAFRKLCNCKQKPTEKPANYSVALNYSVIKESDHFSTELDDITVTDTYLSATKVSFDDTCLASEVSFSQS
Chain of Estrogen receptor beta (Homo sapiens) (Q92731 whole entry, looked up, the tested form may be a part): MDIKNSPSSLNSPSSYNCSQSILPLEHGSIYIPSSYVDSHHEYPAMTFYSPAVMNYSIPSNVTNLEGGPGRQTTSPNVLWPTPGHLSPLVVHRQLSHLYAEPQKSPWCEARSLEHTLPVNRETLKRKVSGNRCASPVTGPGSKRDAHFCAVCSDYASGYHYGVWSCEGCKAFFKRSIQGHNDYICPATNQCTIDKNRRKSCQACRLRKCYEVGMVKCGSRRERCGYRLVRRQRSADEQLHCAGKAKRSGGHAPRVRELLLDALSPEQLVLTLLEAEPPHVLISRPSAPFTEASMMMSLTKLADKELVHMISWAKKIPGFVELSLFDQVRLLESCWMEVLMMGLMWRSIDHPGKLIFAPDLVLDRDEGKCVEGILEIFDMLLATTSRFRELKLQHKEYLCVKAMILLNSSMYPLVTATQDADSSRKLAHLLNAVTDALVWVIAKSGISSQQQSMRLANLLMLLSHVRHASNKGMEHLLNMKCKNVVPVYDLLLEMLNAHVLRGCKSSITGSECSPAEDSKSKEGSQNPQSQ
Chain of Androgen receptor (Homo sapiens) (P10275 whole entry, looked up): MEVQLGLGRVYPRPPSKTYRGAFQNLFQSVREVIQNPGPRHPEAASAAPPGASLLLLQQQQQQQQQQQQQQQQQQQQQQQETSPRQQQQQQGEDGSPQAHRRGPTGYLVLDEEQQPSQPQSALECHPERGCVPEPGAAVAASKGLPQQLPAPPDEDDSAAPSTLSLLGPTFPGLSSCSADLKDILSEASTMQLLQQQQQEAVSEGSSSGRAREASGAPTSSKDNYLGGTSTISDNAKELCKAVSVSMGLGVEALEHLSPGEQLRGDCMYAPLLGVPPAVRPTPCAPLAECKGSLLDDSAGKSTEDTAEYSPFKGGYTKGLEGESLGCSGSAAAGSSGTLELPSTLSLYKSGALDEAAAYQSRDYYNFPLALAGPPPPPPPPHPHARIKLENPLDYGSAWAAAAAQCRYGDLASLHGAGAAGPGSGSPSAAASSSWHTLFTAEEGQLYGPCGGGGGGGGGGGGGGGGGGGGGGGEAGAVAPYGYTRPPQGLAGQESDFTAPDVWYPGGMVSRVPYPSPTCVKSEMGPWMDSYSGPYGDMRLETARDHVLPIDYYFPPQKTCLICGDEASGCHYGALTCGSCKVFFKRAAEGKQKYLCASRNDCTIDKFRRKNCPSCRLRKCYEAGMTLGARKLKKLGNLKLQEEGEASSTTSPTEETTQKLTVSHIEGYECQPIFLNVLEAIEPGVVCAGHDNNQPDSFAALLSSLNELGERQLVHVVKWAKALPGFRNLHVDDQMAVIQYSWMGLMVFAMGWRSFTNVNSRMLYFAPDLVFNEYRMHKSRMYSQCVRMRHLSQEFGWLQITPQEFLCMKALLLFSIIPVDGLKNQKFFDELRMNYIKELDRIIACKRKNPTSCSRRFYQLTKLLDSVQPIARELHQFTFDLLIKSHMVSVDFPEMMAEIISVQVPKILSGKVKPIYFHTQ

For the compound `C=C(C)C(=O)OCCOCC`, the Potency result in assay [1], in assay [2], in assay [3], in assay [4], in assay [5] and in [6] was “inactive” throughout. Besides, the Potency result in assay [7], in assay [8], in assay [9], in [10], in [11] and in assay [13] was “inactive” each time. Also, the outcome in assay [12] was inactive.
As to `COc1ccc(S(=O)(=O)N2C(=O)[C@@](c3ccccc3OC)(N3C[C@H](O)C[C@H]3C(=O)N(C)C)c3cc(Cl)ccc32)c(OC)c1`, the Potency in assay [14] is 15.4 µM (active); in assay [16], 27.3 µM (active); in assay [8] it was 54.5 µM (active). Also, the Potency entry in assay [15], in assay [3], in [4], in assay [5], in [6] and in assay [11] was “inactive” each time. Further, the Potency result in assay [18] is “inactive”. The call in assay [12] and in assay [17] was inactive.
Take `CO[C@@H]1[C@H](OC(=O)/C=C/C=C/C=C/C=C/C(=O)O)CC[C@]2(CO2)[C@H]1[C@@]1(C)O[C@@H]1CC=C(C)C`: the Potency result in assay [1], in assay [19], in assay [20], in assay [3], in assay [4] and in assay [5] was “inactive” each time. The Potency entry in assay [6], in assay [16], in assay [7], in assay [8], in assay [9] and in assay [10] was “inactive” throughout. Also, the Potency entry in assay [11], in assay [13] and in assay [18] was “inactive” in each case. Also, the call in assay [12] and in assay [17] was inactive.
In the case of `CN(C)CCCN1c2ccccc2Sc2ccccc21`, the Potency in assay [14] is 11.9 µM (active); in [20] it was 21.1 µM (active); in assay [3] it was 26.6 µM (active). Besides, the Potency entry in assay [16], in assay [7], in [11], in [13] and in assay [18] was “inactive” each time. The result in assay [12] was inactive.
For `O=P(O)(OCc1ccccc1)OCc1ccccc1`, the Potency result in assay [1], in [19], in assay [2], in [20], in [3] and in assay [4] was “inactive” in each case. Further, the Potency entry in assay [5], in assay [6], in [16], in [7], in [8] and in [9] was “inactive” each time. Besides, the Potency entry in assay [10], in [11] and in [13] was “inactive” in each case. Also, the result in assay [12] was inactive.
With `CCCCCCCCCCCCN1CCCCCC1=O`, the Potency entry in assay [1], in assay [2], in assay [5], in assay [16], in assay [9] and in assay [11] was “inactive” in each case. The Potency result in assay [13] and in [18] was “inactive” in each case. For the same compound, the Potency in assay [20] was 30.6 µM (active). Moreover, in assay [17], the call was inactive.
With `O=C1CCC(=O)O1`, the Potency result in assay [14], in [20], in assay [3], in assay [4], in [16] and in assay [8] was “inactive” each time. Besides, the Potency entry in assay [9], in assay [10], in [11], in assay [13] and in [18] was “inactive” each time. For the same compound, the result in assay [12] and in [17] was inactive.
For the compound `CCc1cc(C2=C(C(=O)O)N(c3ccccc3C(F)(F)F)S(=O)(=O)c3ccccc32)cc2c1OCO2`, the Potency entry in assay [14], in assay [7], in assay [11] and in assay [13] was “inactive” each time. Moreover, the Potency in assay [20] is 15.2 µM (active). Besides, the compound was classed as inactive in assay [12] and in assay [17].
With `CC(C)OC(=O)C(C)N(C(=O)c1ccccc1)c1ccc(F)c(Cl)c1` (stereo not given), the Potency result in assay [1], in assay [2], in assay [20], in assay [3], in [16] and in assay [7] was “inactive” each time. In addition, the Potency entry in assay [11], in [13] and in assay [18] was “inactive” each time. Besides, the Potency in [8] is 24.3 µM (active). Also, the compound was classed as inactive in assay [12].
For `CCC(CC)Nc1ccc(C)c(C)c1`, the Potency entry in [1], in assay [19], in [2], in [20], in assay [4] and in assay [16] was “inactive” throughout. Further, the Potency result in assay [7], in assay [8], in assay [9], in [10], in assay [11] and in assay [13] was “inactive” in each case. Further, in [18], the Potency result is “inactive”. Besides, the outcome in assay [12] and in assay [17] was inactive.
As for `c1ccc(CNCCNCc2ccccc2)cc1`, the Potency entry in [1], in [2], in assay [20], in [4], in assay [5] and in assay [16] was “inactive” each time. Also, the Potency result in [7], in assay [8], in assay [9], in assay [10], in assay [11] and in [13] was “inactive” each time. In addition, the Potency entry in assay [18] was “inactive”. In [19], the Potency was 10.6 µM (active). The call in assay [12] was inactive.
For `Cc1ccc(C(=O)Oc2ccc(C(O)CNC(C)(C)C)cc2OC(=O)c2ccc(C)cc2)cc1` (stereo not given), the Potency entry in assay [14], in assay [4], in assay [16], in assay [7], in [8] and in [9] was “inactive” throughout. For the same compound, the Potency entry in assay [10] and in assay [11] was “inactive” each time. Besides, the Potency in [20] was 26.6 µM (active); in assay [5], 36.2 nM (active). In addition, the compound was called inactive in assay [12] and in [17].
